Reference: the supplement of paper PMC10338343
± gives the standard deviation.

Columns and labels:
[1] = system: MILI (PIWIL2) piRISC loaded with piRNA #1 (26 nt); assay: pre-steady-state target cleavage rate (min^-1); guide: piRNA #1 5'p-UGAGGUAGUAGGUUGUAUAGUAUCCA; higher = faster piRNA-guided slicing of the target; conditions: auxiliary factor: 500 nM mouse GTSF1;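 also: 1 nM active piRISC with 0.1 nM target library at 33 °C single turnover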
Procedure, shortened: (§1)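 Three pooled Cleave-'n-Seq trials supplied the data, with k3 capped at 0.0001 min^-1. In each, […] transcribed, DNA-blocked target RNA library and 1 nM active affinity-purified piRISC with one synthetic guide reacted in HEPES–potassium acetate buffer at 33 °C for 0–8 or 0–960 min, with or without 500 nM GTSF1 partner protein. Uncleaved targets were sequenced and normalised to depth and to weakly complementary targets. A burst-and-steady-state fit provided the pre-steady-state cleavage rate.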

[2] = system: EfPiwi piRISC loaded with piRNA #1 (26 nt); assay: pre-steady-state target cleavage rate (min^-1); auxiliary factor: 500 nM Ephydatia muelleri Gtsf1; guide: piRNA #1 5'p-UGAGGUAGUAGGUUGUAUAGUAUCCA; MIWI and MILI are mouse PIWI proteins and EfPiwi is from a freshwater sponge; tags in brackets are library labels; higher = faster piRNA-guided slicing of the target
Procedure, shortened: as §1

Sequence: GGAGACGAAACUAUACAACCUACUACCUCA
- pre-steady-state target cleavage rate [1]: 0.172 ± 0.022
- pre-steady-state target cleavage rate [2]: 0.0619 ± 0.022

Sequence: GGAGUGGAUAGUUUACAACCUACUACCUCA
- pre-steady-state target cleavage rate [1]: 0.11 ± 0.0082
- pre-steady-state target cleavage rate [2]: 0.00446 ± 0.0033

Sequence: GGAGACCAUACAAAACAACCUACUACCUCA
- pre-steady-state target cleavage rate [1]: 0.0496 ± 0.014
- pre-steady-state target cleavage rate [2]: 0.00423 ± 0.0037

Sequence: GGAGAGGAUACUAAACAACCUACAACCUCA
- pre-steady-state target cleavage rate [1]: 0.119 ± 0.014
- pre-steady-state target cleavage rate [2]: 0.00196 ± 0.0019

Sequence: GGAGACCUAUGAGUACAACCUACUACCUCA
- pre-steady-state target cleavage rate [1]: 0.00674 ± 0.0022
- pre-steady-state target cleavage rate [2]: 0.00713 ± 0.004

Sequence: GGAGACCUAUGUAUACAACCUACUACCAUCA
- pre-steady-state target cleavage rate [1]: 0.0684 ± 0.01

Sequence: GGAGACCAUAGUUUACAACCUACUACCUCA
- pre-steady-state target cleavage rate [1]: 0.0547 ± 0.0081
- pre-steady-state target cleavage rate [2]: 0.0227 ± 0.0096

Sequence: GGAGUGGAAACUAUACAACGUACUACCUCA
- pre-steady-state target cleavage rate [1]: 0.0251 ± 0.0048
- pre-steady-state target cleavage rate [2]: 0.00364 ± 0.0017

Sequence: GGAGACCUAUCUAUACUACCUUCUACCUCA
- pre-steady-state target cleavage rate [1]: 0.00727 ± 0.003

Sequence: GGAGUGGAUACUAUACAACCUACUACCGUCA
- pre-steady-state target cleavage rate [1]: 0.0282 ± 0.006
- pre-steady-state target cleavage rate [2]: 0.00748 ± 0.0027

Sequence: GGAGACCUUACUAUACAGCCUACUACCUCA
- pre-steady-state target cleavage rate [1]: 0.116 ± 0.012
- pre-steady-state target cleavage rate [2]: 0.068 ± 0.028

Sequence: GGAGACCUAACUAUACAUCCUACUAGCUCA
- pre-steady-state target cleavage rate [1]: 0.162 ± 0.042

Sequence: GGAGAGGAUACUAUACAAACCUACUACCUCA
- pre-steady-state target cleavage rate [1]: 0.00683 ± 0.0028
- pre-steady-state target cleavage rate [2]: 0.0671 ± 0.028

Sequence: GGAGACCUAUCUAUAGUACCUACUACCUCA
- pre-steady-state target cleavage rate [1]: 0.092 ± 0.014

Sequence: GGAGACGAUUCUAUACAACCUAGUACCUCA
- pre-steady-state target cleavage rate [1]: 0.07 ± 0.011
- pre-steady-state target cleavage rate [2]: 0.00392 ± 0.0022

Sequence: GGAGACCAUACUAUACAACCUACUACGACA
- pre-steady-state target cleavage rate [1]: 0.16 ± 0.025
- pre-steady-state target cleavage rate [2]: 0.00532 ± 0.0028

Sequence: GGAGACCAUACUAUACAACCUAUCUACCUCA
- pre-steady-state target cleavage rate [1]: 0.0997 ± 0.014
- pre-steady-state target cleavage rate [2]: 0.00419 ± 0.0028

Sequence: GGAGUGGAUAGUAUACAACCAACUACCUCA
- pre-steady-state target cleavage rate [1]: 0.0064 ± 0.0029
- pre-steady-state target cleavage rate [2]: 0.00306 ± 0.0018

Sequence: GGAGACCCUACUAUACAACCUACUACCUCA
- pre-steady-state target cleavage rate [1]: 0.207 ± 0.021
- pre-steady-state target cleavage rate [2]: 0.153 ± 0.051

Sequence: GGAGAGGAAACUAUACAAGCUACUACCUCA
- pre-steady-state target cleavage rate [1]: 0.179 ± 0.031
- pre-steady-state target cleavage rate [2]: 0.00403 ± 0.0014

Sequence: GGAGAGGAUACUAAACAACCUAGUACCUCA
- pre-steady-state target cleavage rate [1]: 0.00823 ± 0.004
- pre-steady-state target cleavage rate [2]: 0.00257 ± 0.002

Sequence: GGAGACGAAACUAUACAACCUACUACCUGA
- pre-steady-state target cleavage rate [1]: 0.149 ± 0.039
- pre-steady-state target cleavage rate [2]: 0.00491 ± 0.0026

Sequence: GGAGUGAGAUACUAUACAACCUACUACCUCA
- pre-steady-state target cleavage rate [1]: 0.189 ± 0.012
- pre-steady-state target cleavage rate [2]: 0.0362 ± 0.015

Sequence: GGAGUGGAUACUAUAGAACCUACAACCUCA
- pre-steady-state target cleavage rate [1]: 0.0134 ± 0.0034
- pre-steady-state target cleavage rate [2]: 0.00234 ± 0.0015

Sequence: GGAGACCAUACUAUUCAACCUACUACCUCA
- pre-steady-state target cleavage rate [1]: 0.189 ± 0.016
- pre-steady-state target cleavage rate [2]: 0.0056 ± 0.0032

Sequence: GGAGACGAUACUAAACAUCCUACUACCUCA
- pre-steady-state target cleavage rate [1]: 0.267 ± 0.021
- pre-steady-state target cleavage rate [2]: 0.00359 ± 0.0026

Sequence: GGAGUGGAUACUAUACUACCUACAACCUCA
- pre-steady-state target cleavage rate [1]: 0.117 ± 0.0096
- pre-steady-state target cleavage rate [2]: 0.00209 ± 0.0019

Sequence: GGAGACGAUACUAUACAACCUAGUACCACA
- pre-steady-state target cleavage rate [1]: 0.00571 ± 0.0053
- pre-steady-state target cleavage rate [2]: 0.00488 ± 0.0029

Sequence: GGAGAGGGUACUAUACAACCUACUACCUCA
- pre-steady-state target cleavage rate [1]: 0.145 ± 0.013
- pre-steady-state target cleavage rate [2]: 0.0162 ± 0.0072

Sequence: GGAGACGAUACAAUACAACCUAGUACCUCA
- pre-steady-state target cleavage rate [1]: 0.0665 ± 0.011
- pre-steady-state target cleavage rate [2]: 0.00289 ± 0.0015

Sequence: GGAGACCUAUGUAUUCAACCUACUACCACA
- pre-steady-state target cleavage rate [1]: 0.0995 ± 0.016
- pre-steady-state target cleavage rate [2]: < 0.0001

Sequence: GGAGACCAUCACUAUACAACCUACUACCUCA
- pre-steady-state target cleavage rate [1]: 0.147 ± 0.021
- pre-steady-state target cleavage rate [2]: 0.0254 ± 0.012

Sequence: GGAGACCUAUGUAUACAACCUAGUACCUCA
- pre-steady-state target cleavage rate [1]: 0.00921 ± 0.0021
- pre-steady-state target cleavage rate [2]: 0.00291 ± 0.0029

Sequence: GGAGACCUAUGAUUACAACCUACUACCUCA [g2:g17:cont:t1A]
- pre-steady-state target cleavage rate [1]: 0.00593 ± 0.0026
- pre-steady-state target cleavage rate [2]: 0.00451 ± 0.0032

Sequence: GGAGACCUUACUAUAACAACCUACUACCUCA
- pre-steady-state target cleavage rate [1]: 0.134 ± 0.013
- pre-steady-state target cleavage rate [2]: 0.00893 ± 0.0047

Sequence: GGAGACGAUACAAUACUACCUACUACCUCA
- pre-steady-state target cleavage rate [1]: 0.201 ± 0.017
- pre-steady-state target cleavage rate [2]: 0.00238 ± 0.0021

Sequence: GGAGACGAUACUAUAGAAGCUACUACCUCA
- pre-steady-state target cleavage rate [1]: 0.16 ± 0.014
- pre-steady-state target cleavage rate [2]: 0.00294 ± 0.0013

Sequence: GGAGACCAUACUAUACAUCGUACUACCUCA
- pre-steady-state target cleavage rate [1]: 0.0535 ± 0.0071
- pre-steady-state target cleavage rate [2]: 0.0027 ± 0.0021

Sequence: GGAGACGAUACUAUACAACCUAGCUACCUCA
- pre-steady-state target cleavage rate [1]: 0.0598 ± 0.0083
- pre-steady-state target cleavage rate [2]: 0.00543 ± 0.0023

Sequence: GGAGUGGAUACUAUACAACCUACUACCUGCA
- pre-steady-state target cleavage rate [1]: 0.109 ± 0.012
- pre-steady-state target cleavage rate [2]: 0.00841 ± 0.0028

Sequence: GGAGACCAUAGAAUACAACCUACUACCUCA
- pre-steady-state target cleavage rate [1]: 0.0281 ± 0.0057
- pre-steady-state target cleavage rate [2]: 0.00684 ± 0.0033

Sequence: GGAGUGGAUAGUAUACAACCUACUACCACA
- pre-steady-state target cleavage rate [1]: 0.0277 ± 0.0092
- pre-steady-state target cleavage rate [2]: 0.00327 ± 0.0018

Sequence: GGAGAGGAUACAUAUACAACCUACUACCUCA
- pre-steady-state target cleavage rate [1]: 0.104 ± 0.0078
- pre-steady-state target cleavage rate [2]: 0.0587 ± 0.024

Sequence: GGAGAGGAUACUAGACAACCUACUACCUCA
- pre-steady-state target cleavage rate [1]: 0.118 ± 0.01
- pre-steady-state target cleavage rate [2]: 0.0121 ± 0.0055

Sequence: GGAGUGGUUACUAUACAACCAACUACCUCA
- pre-steady-state target cleavage rate [1]: 0.00796 ± 0.0019
- pre-steady-state target cleavage rate [2]: 0.0036 ± 0.0014

Sequence: GGAGACCAUACUUUACUACCUACUACCUCA
- pre-steady-state target cleavage rate [1]: 0.129 ± 0.015
- pre-steady-state target cleavage rate [2]: 0.00371 ± 0.0032

Sequence: GGAGUCGAUACUAUACUACCUACUACCUCA
- pre-steady-state target cleavage rate [1]: 0.19 ± 0.012
- pre-steady-state target cleavage rate [2]: 0.00591 ± 0.0029

Sequence: GGAGAGGAUACUAUACAACCUACAAGCUCA
- pre-steady-state target cleavage rate [1]: 0.00476 ± 0.0031
- pre-steady-state target cleavage rate [2]: 0.00284 ± 0.0023

Sequence: GGAGACGAUACUAUAGAACCUACUAGCUCA
- pre-steady-state target cleavage rate [1]: 0.0159 ± 0.0077
- pre-steady-state target cleavage rate [2]: 0.00419 ± 0.0018

Sequence: GGAGACGAUACUAAACAACCUACUACCUCA
- pre-steady-state target cleavage rate [1]: 0.207 ± 0.016
- pre-steady-state target cleavage rate [2]: 0.0292 ± 0.012

Sequence: GGAGUGGAUACUAUAGCAACCUACUACCUCA
- pre-steady-state target cleavage rate [1]: 0.188 ± 0.009
- pre-steady-state target cleavage rate [2]: 0.0919 ± 0.034

Sequence: GGAGACCUAUCUGAUACAACCUACUACCUCA
- pre-steady-state target cleavage rate [1]: 0.0421 ± 0.0081
- pre-steady-state target cleavage rate [2]: 0.00758 ± 0.0035

Sequence: GGAGACGAAUCUAUACAACCUACUACCUCA
- pre-steady-state target cleavage rate [1]: 0.146 ± 0.015
- pre-steady-state target cleavage rate [2]: 0.0517 ± 0.018

Sequence: GGAGACCAUACUAUACAACCUACUUCCACA
- pre-steady-state target cleavage rate [1]: 0.0785 ± 0.018
- pre-steady-state target cleavage rate [2]: 0.0032 ± 0.0032

Sequence: GGAGACCAUGACUAUACAACCUACUACCUCA
- pre-steady-state target cleavage rate [1]: 0.142 ± 0.021
- pre-steady-state target cleavage rate [2]: 0.0764 ± 0.029

Sequence: GGAGACCAUUACUAUACAACCUACUACCUCA
- pre-steady-state target cleavage rate [1]: 0.137 ± 0.012
- pre-steady-state target cleavage rate [2]: 0.148 ± 0.044

Sequence: GGAGAGGAUAGCUAUACAACCUACUACCUCA
- pre-steady-state target cleavage rate [1]: 0.035 ± 0.0046
- pre-steady-state target cleavage rate [2]: 0.0146 ± 0.0073

Sequence: GGAGACCAUACUAUACAACCUACUACGCUCA
- pre-steady-state target cleavage rate [1]: 0.219 ± 0.028
- pre-steady-state target cleavage rate [2]: 0.00458 ± 0.0028
